# Activity calls are given as the source filed them.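 The calls were made as follows, unless noted: active = fluorescence slope higher than the sample average by over 3 SD (cut at about -0.22 in these data, passing the limit was not always enough); inactive = the rest.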
# Legend:
# [1] = inhibitors of TNFa-induced NFkB p65 translocation, primary screen, imaging, HUVEC, MLSMR starter and 10KST1 sets (AID 438;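 active = inhibition above 20% together with a positive visual image hit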;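 also: compound added about 3h40 before a 20 min TNFalpha stimulation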;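 as to inhibition: signal is the nuclear over cytoplasmic p65 intensity ratio per well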); details: HUVEC TNFa-induced p65 nuclear translocation; cell count: measured here: nuclei count (cytotoxicity indicator), at 2.08 µM; inhibition: at 2 µM, stronger effect = higher value, 0% TNFa-plus-vehicle, 100% no-TNFa wells
# [2] = reduction of polyQ htt aggregates in cells – imaging, exon1htt(103Q)mCFP cells, high-content imaging, primary screen (AID 483;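 active = visual image review flags a hit and inhibition of aggregation exceeds 20%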;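 also: compound exposure lasted 3 days before fixation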;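 as to nuclei count: percent of the per-plate median nuclei count of sample wells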); details: exon1htt(103Q)mCFP cell line, aggregate imaging, at 2 µM; inhibition of aggregation: stronger effect = higher value; nuclei count: measured here: cell count, toxicity
# [3] = endothelial E-selectin expression blockers – imaging, HUVEC, immunofluorescence, MLSMR starter and 10KST1 sets, primary screen (AID 487;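 active = visually confirmed hit in the image check and inhibition above 20%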;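 as to inhibition: signal is fraction of cell area covered by stained E-selectin grains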;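 as to nuclei count: 100% = median nuclei count of all wells on the same plate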); details: HUVEC TNFalpha-induced E-selectin immunofluorescence imaging, at 2 µM; inhibition: stronger effect = higher value; nuclei count: measured here: cell number, toxicity
# [4] = target: Voltage-gated potassium channel subunit beta-2 (Rattus norvegicus) (UniProt P62483); test: inhibitors of rat Kvbeta2 reductase activity – biochemical, NADPH fluorescence, primary screen (AID 622); details: recombinant KvBeta, 4-cyanobenzaldehyde reduction, at 10 µM, stronger effect = higher value;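 also: slope of raw intensity against log time taken from 70 to 1610 s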
# Sequence of Voltage-gated potassium channel subunit beta-2 (Rattus norvegicus) (P62483 whole entry, looked up): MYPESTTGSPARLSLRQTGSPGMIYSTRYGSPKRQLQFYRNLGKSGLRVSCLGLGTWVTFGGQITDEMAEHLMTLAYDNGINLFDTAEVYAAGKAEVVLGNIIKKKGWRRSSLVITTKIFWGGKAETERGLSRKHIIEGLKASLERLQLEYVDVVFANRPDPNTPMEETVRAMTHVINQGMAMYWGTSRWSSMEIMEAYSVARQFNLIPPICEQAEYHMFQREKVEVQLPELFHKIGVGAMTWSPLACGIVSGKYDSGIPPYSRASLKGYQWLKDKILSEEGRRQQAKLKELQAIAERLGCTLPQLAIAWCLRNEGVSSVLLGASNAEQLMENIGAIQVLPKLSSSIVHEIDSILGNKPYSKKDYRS
# [5] = target: Voltage-gated potassium channel subunit beta-2 (Rattus norvegicus) (UniProt P62483); test: enhancers of rat Kvbeta2 NADPH turnover – biochemical, NADPH fluorescence, primary screen (AID 623;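 active = NADPH fluorescence slope more negative than the mean of all samples by about 3 SD, 99.7% confidence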;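 also: fluorescence intensity change per second fitted from 20 to 320 s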); details: Recombinant KvBeta, NADPH fluorescence decrease slope, 10 min; at 10 µM; stronger effect = lower value
# [6] = target: Alpha-2C adrenergic receptor (Homo sapiens) (UniProt P18825); test: compounds altering alpha2C-coupled GIRK flux – cell-based, HEK293 alpha2C/GIRK1/2, thallium flux, primary screen (AID 624;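 active = fluorescence slope after compound addition differing from the mean of all screened samples at 99.7% confidence, in either direction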;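 also: slope of fluorescence ratio to pre-addition baseline per second over 15 to 24 s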); details: thallium flux BTC fluorescence, at 10 µM, actives lie on both sides
# Sequence of Alpha-2C adrenergic receptor (Homo sapiens) (P18825 whole entry, looked up): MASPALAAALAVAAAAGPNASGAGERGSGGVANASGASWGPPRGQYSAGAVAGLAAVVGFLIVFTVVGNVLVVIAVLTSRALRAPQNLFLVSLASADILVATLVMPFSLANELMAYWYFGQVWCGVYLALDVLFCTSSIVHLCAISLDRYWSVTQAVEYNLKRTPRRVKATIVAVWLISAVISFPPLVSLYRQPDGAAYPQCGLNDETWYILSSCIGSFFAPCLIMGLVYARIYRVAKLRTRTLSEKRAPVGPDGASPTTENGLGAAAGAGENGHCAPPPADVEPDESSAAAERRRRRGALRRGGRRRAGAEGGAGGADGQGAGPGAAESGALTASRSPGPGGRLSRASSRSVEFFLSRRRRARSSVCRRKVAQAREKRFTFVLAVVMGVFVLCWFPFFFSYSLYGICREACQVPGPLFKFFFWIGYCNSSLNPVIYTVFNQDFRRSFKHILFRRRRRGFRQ
# [7] = blockers of RIG-like receptor reporter activation – cell-based, Sendai virus stimulus, luciferase, 10K MLSCN set, TLR/RLR signaling modifier project, primary screen (AID 602276;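 active = inhibition at or above 50% at 10 µM; inactive = inhibition below 50%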;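 also: firefly luciferase from ISG56 promoter only with Renilla not read in this screen; 0% = Sendai virus plus DMSO and 100% = medium plus DMSO without virus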); details: HEK293 RL24 IRF3 luciferase reporter, at 10 µM, stronger effect = higher value
# [8] = TLR3 IRF3 reporter activation blockers – cell-based, poly I:C stimulus, luciferase, 10K MLSCN set, primary screen (AID 602277;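 active = inhibition of the reporter signal at or above 50%; inactive = inhibition below 50%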); details: HEK293-TLR3 RL24 IRF3 luciferase reporter, at 10 µM, stronger effect = higher value
Structure (SMILES),cell count [1],inhibition [1],inhibition of aggregation [2],nuclei count [2],inhibition [3],nuclei count [3],fluorescence slope [4],NADPH fluorescence slope [5],slope [6],inhibition [7],inhibition [8]
Cc1cccc(NC(=O)c2ccccc2O)c1C,497,4.9% (inactive),-10% (inactive),98.2%,-5.3% (inactive),122%,-0.482 (inactive),-2.8e-05 (inactive),0.00603 (inactive),-45.5% (inactive),-93.4% (inactive)
COc1cc(OC)nc(NC(=O)CSc2nc3ccccc3o2)n1,740,-0.3% (inactive),-30.6% (inactive),102%,-18.2% (inactive),107%,-0.609 (inactive),-2.6e-05 (inactive),0.00329 (inactive),12.8% (inactive),-3.75% (inactive)
O=S(=O)(NCC1CCCO1)c1cc(Cl)ccc1Br (centres undefined),426,-0.2% (inactive),7.4% (inactive),108%,-4.9% (inactive),117%,-0.506 (inactive),7.7e-05 (inactive),0.00336 (inactive),-13.6% (inactive),-30.7% (inactive)
COc1ccc(CCn2c(NCCCN3CCOCC3)nc3c2c(=O)[nH]c(=O)n3C)cc1,395,2.1% (inactive),-5.3% (inactive),110%,-6.4% (inactive),99.3%,-0.539 (inactive),2.7e-05 (inactive),0.00501 (inactive),-6.62% (inactive),-4.13% (inactive)
COc1nc(C)ccc1-c1noc(-c2ccncc2)n1,255,7% (inactive),-7.3% (inactive),36.4%,-40% (inactive),130%,-0.468 (inactive),-1.8e-06 (inactive),0.00545 (inactive),-26% (inactive),-82.9% (inactive)
COc1ccc(CNc2oc(-c3ccccc3)nc2C#N)cc1,458,5% (inactive),-12.2% (inactive),99.5%,-19.4% (inactive),67.2%,-0.523 (inactive),2.8e-05 (inactive),0.00683 (inactive),-29.8% (inactive),-35.1% (inactive)
CCOc1ccccc1OCCCCN1CCCC1,608,10.2% (inactive),15.7% (inactive),100%,-99% (inactive),122%,-0.47 (inactive),-5.2e-06 (inactive),0.00972 (active),7.96% (inactive),35.8% (inactive)
COCCSc1nnc(NC(=O)Cc2ccccc2OC)s1,660,-15.1% (inactive),5.4% (inactive),94.2%,-30.7% (inactive),103%,-0.411 (inactive),-5.1e-05 (inactive),0.00483 (inactive),16.6% (inactive),25.8% (inactive)
Cc1cc(C)nc(SC2=CS(=O)(=O)c3ccccc32)n1,409,4.2% (inactive),-0.8% (inactive),107%,-15.3% (inactive),95.9%,-0.358 (inactive),3.3e-05 (inactive),0.00592 (inactive),9.85% (inactive),-5.16% (inactive)
N#CCCN1CCN(S(=O)(=O)c2ccc(S(=O)(=O)NC3CCCCC3)cc2)CC1,645,-2.4% (inactive),-20.2% (inactive),124%,-47.2% (inactive),115%,-0.584 (inactive),-4.3e-06 (inactive),0.00631 (inactive),14.1% (inactive),32.4% (inactive)
CCC(C(=O)OCC(=O)Nc1c(C)n(C)n(-c2ccccc2)c1=O)c1ccccc1 (centres undefined),640,6.8% (inactive),5.9% (inactive),89.5%,-53% (inactive),122%,-0.539 (inactive),5.3e-06 (inactive),0.00674 (inactive),7.71% (inactive),15.4% (inactive)
CCCCCc1c(O)nc(SCC(=O)NCC2CCCO2)[nH]c1=O (centres undefined),579,7.7% (inactive),-2.5% (inactive),108%,-51.3% (inactive),111%,-0.417 (inactive),3.1e-05 (inactive),0.00681 (inactive),3.21% (inactive),1.9% (inactive)
Cn1c(=O)c(C(=O)Nc2cccnc2)c(O)c2ccccc21,632,5.5% (inactive),0.5% (inactive),128%,-74% (inactive),112%,-0.479 (inactive),-4.8e-05 (inactive),0.0062 (inactive),-29.2% (inactive),-42.3% (inactive)
CCOc1ccc2nc(NC(=O)C3CCCN(S(=O)(=O)c4c(C)noc4C)C3)sc2c1 (centres undefined),674,-4% (inactive),-0.7% (inactive),108%,-7.3% (inactive),114%,-0.592 (inactive),-1.1e-05 (inactive),0.00699 (inactive),-4.49% (inactive),-47.9% (inactive)
Cc1cccc(C2CC(c3ccc(Cl)cc3)Nc3nc(N)nn32)c1 (centres undefined),598,-2.4% (inactive),18.5% (inactive),58.9%,-0.5% (inactive),102%,-0.525 (inactive),-4.5e-05 (inactive),0.00816 (inactive),4.61% (inactive),25.1% (inactive)
O=C(COc1ccccc1)N1CCN(c2ncnc3c2cnn3-c2ccccc2)CC1,476,1% (inactive),1.3% (inactive),108%,-4.4% (inactive),119%,-0.623 (inactive),-4e-05 (inactive),0.00515 (inactive),14.5% (inactive),-0.433% (inactive)
COC(=O)c1ccccc1S(=O)(=O)NC(=O)c1ccccc1,368,-2.8% (inactive),-12.4% (inactive),96.8%,-26% (inactive),114%,-0.593 (inactive),-3.3e-08 (inactive),0.00588 (inactive),13.5% (inactive),24.3% (inactive)
CCOc1ccccc1C1NC(=O)NC(C)=C1C(=O)OC1CCCC1C (centres undefined),686,2.9% (inactive),-3.3% (inactive),103%,13.9% (inactive),99.1%,-0.488 (inactive),-5e-05 (inactive),0.00539 (inactive),16.6% (inactive),22.2% (inactive)
CCCCNC(=O)c1nc2ncc(Br)cn2n1,665,0% (inactive),-12.4% (inactive),109%,56.5% (inactive),81.1%,-0.442 (inactive),-7.5e-05 (inactive),0.00578 (inactive),12.8% (inactive),22.4% (inactive)

# Source: PubChem BioAssay
